Measurements from PubChem BioAssay (EPA / NIEHS).
Active and inactive are the calls of the source. How the source made its calls: active means hit-call score of the fitted dose curve at least 0.9, where 1 is the maximum; inactive means score below 0.9.

Read-out: Apolipoprotein A-V (APOA5) gene, APOA5 (gene 116519)
Test: LTEA_HepaRG_APOA5: Life Technologies and Expression Analysis (LTEA) Assay for Apolipoprotein A-V (APOA5) gene using HepaRG (AID 2283474)
Conditions: mRNA level, 48 h; actives raise or lower the signal
Protocol: LTEA_HepaRG is a cell based, multiplexed-readout assay that uses HepaRG, a human liver cell line, with measurements taken at 48 hours after chemical dosing on a 96-well plate.LTEA_HepaRG_APOA5 is one of 102 assay component(s) measured in the LTEA HepaRG cell culture assay. It is a marker of Steatosis.Data from the assay component LTEA_HepaRG_APOA5 was analyzed into 1 endpoint. This assay endpoint, LTEA_HepaRG_APOA5, was analyzed with bidirectional fitting relative to DMSO as the negative control and baseline of activity. Using a type of inducible reporter, measures of mRNA induction for gain or loss-of-signal activity can be used to understand regulation of transcription factor activity. To generalize the intended target to other relatable targets, this assay endpoint is annotated to the apolipoprotein intended target family, where the subfamily is Steatosis.
A total of 1060 chemcials from the ToxCast library were tested in eight-point concentration-response experiments. Cell culture and cytotoxicity assays were conducted at Thermo Fisher Scientific's Custom Services facility (Madison, WI). A single lot of human HepaRG cells (Thermo Fisher Scientific, Frederick, MD) was used for the cell culture experiments. 96-well format collagen type I coated plates of human HepaRG cells were prepared using established methods. Briefly, cryopreserved HepaRG cells were thawed, plated at a density of approximately 100,000 cells/well in HepaRG Thaw, Plate, and General Purpose media (HPRG770, Thermo Fisher Scientific), and incubated for 48 hours. 0.5% DMSO was selected as vehicle control to balance the requisite need of DMSO in HepaRG cultures to maintain differentiation (for example, baseline metabolism, proportions of hepatocytes vs. cholangiocytes), while enabling further hepatic receptor pathway activation (for example, PXR and CAR) in response to chemical exposure. 48 hours after plating, the culture medium was replaced with HepaRG Serum-Free Incudtion Media. Cells were exposed to each test chemical in duplicate and maintained in CO2 incubators for another 48 hours. Chemical plates were thawed to room temperature and 200x concentrations of treatment groups were prepared. 8-point conentration-reponse curves were made with the highest exposure at 100 uM, followed by half-log dilutions, all in 0.5% DMSO. Each test plate contained variouse controls, induction positive controls (1mM phenobarbital), cytotoxicity positive controls ([…] aflatoxin B1), vehicle controls (0.5% DMSO), and total lysis controls (0.5% DMSO). Cell morphology images were taken using an Essen IncuCyte FLR automated microscope, with six 96-well plates imaged in about 24 minutes. Images were captured and exported and JPEG files. Spent culture media was transfered to black-well plates for the LDH assay, and remaining media was sorted at -80 C for later use. Cells were treated with RLT buffer and frozen until shipped for gene expression analysis. Total RNA was isolated from the cell suspension in 75 uL of Buffer RLT (Qiagen, Germantown, MD 20874) by Quintiles/Expression Analysis (Durham, NC) using a custom isolation procedure. Total RNA from each plate well was transferred to a preamplification plate. Fluidigm's 96.96 Dynamic ArrayTM (Fluidigm, Amsterdam, the Netherlands) technology was used for gene expression analyses by quantitative reverse transcription polymerase chain reaction (qRT-PCR, performed by Quintiles/Expression Analysis, Durham, NC)89. Standard TaqManTM Assays (Applied Biosystems/ThermoFisher Scientific, Foster City, CA) were used to assess the expression of 93 genes selected based on their selectivity and sensitivity to important hepatic receptors known to be modulated by environmental chemicals; importance in human hepatocyte functionality; and hepatotoxicity. […]

SMILES	outcome	AC50
CCCCCCCC/C=C\CCCCCCCC(=O)OC[C@@H](O)[C@H]1OC[C@H](O)[C@H]1O	inactive	–
CCCCOC(=O)c1ccccc1	inactive	–
OCc1ccccc1	inactive	–
O=C(O)c1cccc(C[C@@H]2COc3ccc(OCc4nc5cc(F)ccc5s4)cc3[C@@H]2O)c1	–	81.1 µM (active)
OCC(CO)(CO)CO	inactive	–
O=S1(=O)CCCO1	inactive	–
Cc1ccc(S(=O)(=O)NC(=O)NN2CCCCCC2)cc1	inactive	–
CCc1cccc(CC)c1N	inactive	–
CCCCCOC(C)=O	inactive	–
CCCCCCCC1CCC(=O)O1 (stereo not given)	inactive	–
Cn1c(=O)c2[nH]cnc2n(C)c1=O	inactive	–
COc1cc2c(c(OC)c1OC)-c1ccc(OC)c(=O)cc1[C@@H](NC(C)=O)CC2	–	0.138 µM (active)
CCCCCCCCCC	inactive	–
O=S(=O)(O)c1ccc(N=Nc2c(O)ccc3cc(S(=O)(=O)O)ccc23)cc1	inactive	–
OC(CCl)CCl	inactive	–
c1ccc(C(O[C@@H]2CCCN(CCc3ccc4c(c3)OCO4)C2)c2ccccc2)cc1	inactive	–
C[C@]12C=CC(=O)C=C1CC[C@H]1[C@@H]3C[C@@H](O)[C@](O)(C(=O)CO)[C@@]3(C)C[C@H](O)[C@@]12F	inactive	–
CCCc1ccccc1	inactive	–
CC[C@H](C)C(=O)O[C@H]1C[C@H](O)C=C2C=C[C@H](C)[C@H](CC[C@@H](O)C[C@@H](O)CC(=O)O)[C@H]21	inactive	–
c1ccc2ncccc2c1	inactive	–

SMILES	outcome	AC50
CCCCCCCCN(C)C	inactive	–
NNC(=O)c1ccncc1	inactive	–
Cc1nccn1-c1ccc(Sc2cccc(C3(C(N)=O)CCOCC3)c2)cc1	–	11.3 µM (active)
CNC(C)=O	inactive	–
CC1(C)C(=O)N(Cl)C(=O)N1Cl	inactive	–
OC[C@H]1O[C@@](CO)(O[C@H]2O[C@H](CO)[C@@H](O)[C@H](O)[C@H]2O)[C@@H](O)[C@@H]1O	inactive	–
CCn1nc(C)c2c1C(=O)NCC(c1ccc(O)cc1)=N2	inactive	–
NC(N)=O	inactive	–
CCCCC(CC)C(=O)OCCOCCOCCOC(=O)C(CC)CCCC (stereo not given)	inactive	–
CC(=O)c1ccccc1	inactive	–
NC(=O)N(O)[C@@H]1COc2cc(OCc3ccccc3)ccc21	inactive	–
c1ccc2c(c1)-c1cccc3c1c-2cc1ccccc13	–	13.4 µM (active)
COS(C)(=O)=O	inactive	–
OC(Cn1cncn1)(Cn1cncn1)c1ccc(F)cc1F	inactive	–
O=c1[nH]cnc2c1ncn2[C@H]1CC[C@@H](CO)O1	inactive	–
OC[C@H]1O[C@@H]2O[C@H]3[C@H](O)[C@@H](O)[C@@H](O[C@H]4[C@H](O)[C@@H](O)[C@@H](O[C@H]5[C@H](O)[C@@H](O)[C@@H](O[C@H]6[C@H](O)[C@@H](O)[C@@H](O[C@H]7[C@H](O)[C@@H](O)[C@@H](O[C@H]1[C@H](O)[C@H]2O)O[C@@H]7CO)O[C@@H]6CO)O[C@@H]5CO)O[C@@H]4CO)O[C@@H]3CO	inactive	–
CCOC(N)=O	inactive	–
O=C1CN(N=Cc2ccc([N+](=O)[O-])o2)C(=O)N1	inactive	–
Cc1ncc([C@@H](CCCCCCc2ccc3c(n2)NCCC3)CC(=O)O)cn1	inactive	–
CCCCN1C(=O)[C@@H]([C@H](O)C2CCCCC2)NC(=O)C12CCN(Cc1ccc(Oc3ccc(C(=O)O)cc3)cc1)CC2	–	3.04 µM (active)
